In all, about 410,000 compounds went through this assay and about 18,000 (4.4%) were called active. About 7% were inconclusive and are not listed. Cut-off read from the data, not from the text of the source: active = activity change below about -60%; inconclusive = no clear call, values can overlap the other calls; inactive = above about -39%. The sample as a whole holds a higher share of actives than the screen did.
assay: qHTS Assay for inhibitors of the human cytomegalovirus (HCMV); conditions: HFF cells, HCMV-luciferase reporter, 72 h; at 57.5 µM; stronger effect = lower value
Excerpt: NCGC Assay Overview: Infection with human cytomegalovirus (HCMV) continues to pose significant threats for pregnant women and immunocompromised hosts. HCMV causes serious morbidity and mortality in transplant recipients, and congenital HCMV is the leading infectious cause of mental retardation and deafness in children. In the 1990s, the annual costs associated with the disease burden of congenital CMV were estimated at around $2 billion. A HCMV vaccine is not available yet and HCMV therapies result in intolerable side effects and emergence of drug resistant viruses. […] Towards this goal we have developed and characterized a luciferase HCMV reporter that was initially used in 96 well plates and then optimized to 1536-well plates for utilization in screening of the MLSMR collection, the NGCG diversity collection and the NCGC Pharmaceutical Collection of approved and investigational drugs.
NCGC Assay Protocol Summary:
This is a cell-based assay for HCMV inhibition in HFFs cells. The screening used 2 compound doses and the HCMV-luciferase at MOI of 1 PFU/cell. Cells were treated and infected with HCMV. At 72 h post infection cell lysates were collected and luciferase activity was determined using the Glomax-Multi + Detection System (Promega, Madison, WI). Data were normalized to the controls for basal activity (buffer only) and known HCMV inhibitors Salinmoycin.
1536-well assay protocol for the assay:
(1) Add 3 ul CMV/HFF cell culture. 1000 cells/well in DMEM nirmal media.
(2) Incubate 16 hr at 37C.
(3) Add 23 nl control compound, 10uM of Salinomycin.
(4) Add 23 nl compounds in DMSO solution.
(5) Add 3 ul CMV suspension. Final 1 puf/ul, Virus stock 2000pfu/ul
(6) Incubate 72 hrs at 37C.
(7) Add 4 ul OneGlo Luc Reagent.
(8) Incubate 5 min at room temperature.
% is set by controls: 0 for no effect and ±100 for the full control effect.

Row | Structure (SMILES) | activity change, negative = inhibition
1 | CSc1nn(Cc2cccc(C)c2)c(N)c1S(=O)(=O)c1ccccc1 | -39.1% (inactive)
2 | COc1ccc(S(=O)(=O)N/N=C\c2ccc(OC)c(COc3ccc(C)cc3[N+](=O)[O-])c2)cc1 | 12.7% (inactive)
3 | Cc1ccc(Nc2nc(CSc3nnc(-c4ccncc4)n3-c3ccccc3C)cs2)cc1 | -86.5% (active)
4 | Cc1csc2nc(COc3ccc(NC(=O)COc4ccccc4)cc3)cc(=O)n12 | -18.6% (inactive)
5 | CC(C)N(C(=O)Cn1c(SCC(=O)N2CCN(c3ccccc3)CC2)nc2ccccc21)C(C)C | -20.6% (inactive)
6 | CN(c1ccccc1)S(=O)(=O)c1cc(C(=O)Nc2nc3ccccc3[nH]2)ccc1Cl | -61.3% (active)
7 | Cc1ccc2onc(CC(=O)N3CCN(c4ccc(Cl)cc4)CC3)c2c1 | -15.9% (inactive)
8 | CC=C(C)C(=O)OC1CCN2CC=C(COC(=O)C(O)(C(C)OC)C(C)(C)O)C12 (stereo not drawn) | -28.3% (inactive)
9 | O=C(CN1C(=O)COc2ccc(S(=O)(=O)N3CCOCC3)cc21)N1CCN(c2cccc(Cl)c2)CC1 | -4.92% (inactive)
10 | COC(=O)c1ccc(NC(=O)CSc2n[nH]c(-c3ccccc3)n2)cc1 | 16.1% (inactive)
11 | Cc1ccc(S(=O)(=O)N2CCN(Cc3cccc(C)c3O)CC2)cc1 | -3.34% (inactive)
12 | COc1ccccc1OCC(O)CN1CCOCC1 (stereo not drawn) | -100% (active)
13 | Cn1nccc1C(=O)NC1CCCc2c1cnn2-c1ccccc1F (stereo not drawn) | -80% (active)
14 | Cc1ccc(NC(=O)CCCn2c(=O)c3cccn3c3ccccc32)cc1Cl | 4.78% (inactive)
15 | O=C1CCCc2cc(S(=O)(=O)N3CCCC(C(=O)NCc4ccccc4)C3)ccc2N1 (stereo not drawn) | -3.71% (inactive)
16 | Cc1sc(C2C(C#N)=C(N)N(c3cccc(Cl)c3)C3=C2C(=O)CCC3)cc1CN1CCOCC1 (stereo not drawn) | -21.6% (inactive)
17 | O=S(=O)([N-]c1nc2ccccc2nc1-[n+]1ccc(Cc2ccccc2)cc1)c1ccc(Br)s1 | -110% (active)
18 | CCc1ccccc1NC(=O)c1cnn(-c2ccc(F)cc2)c1C1CCNCC1 | 2.44% (inactive)
19 | COc1ccc(CNC(=O)C2=Cc3cccc(OC)c3OC2)cc1OC | -2.4% (inactive)
20 | CC1=C(C(=O)Nc2ccccc2Cl)C(c2cccs2)n2ncnc2N1 (stereo not drawn) | -15.8% (inactive)
21 | O=C(C1CCCN(S(=O)(=O)c2cccc3nonc23)C1)N1CCN(c2ccccc2F)CC1 (stereo not drawn) | 6.66% (inactive)
22 | CN1CCN(Cc2c(O)ccc3c2oc(=O)c2ccccc23)CC1 | -78.7% (active)

Row | Structure (SMILES) | activity change, negative = inhibition
23 | CN(c1ccccc1)c1nc(N)c([N+](=O)[O-])c(NCc2ccco2)n1 | -22.9% (inactive)
24 | CC1CC(C)CN(CC(=O)Nc2ccc(S(N)(=O)=O)cc2)C1 (stereo not drawn) | -88.1% (active)
25 | CCOc1cccc(CC(=O)N2CCc3c([nH]c4ccccc34)C2c2ccc(F)cc2)c1OCC (stereo not drawn) | -33.4% (inactive)
26 | CCCNC(=O)c1ccc(N2CCC3(CC2)CC(c2cccc(Br)c2)=NO3)c(NC(=O)c2ccco2)c1 | -2.24% (inactive)
27 | Cc1ccc(Cl)cc1NC(=O)Cc1ccc(-n2c(C)nc3cccnc32)cc1 | 0% (inactive)
28 | CC1(C(=O)NNC(=S)NCC2CCCO2)CC1(Cl)Cl (stereo not drawn) | -5.76% (inactive)
29 | CC(C)(C)OC(=O)N1CCC(c2c(C(=O)N3CCc4ccccc4C3)cnn2-c2ccc(F)cc2)CC1 | 6.95% (inactive)
30 | Cc1ccc2nc3c(cc(C(=O)NC4CCCCC4)c(=N)n3C(C)C)c(=O)n2c1 | -12.2% (inactive)
31 | Cc1nc(NC(=O)CN(C)S(=O)(=O)c2ccc(Cl)cc2)sc1C | 12.3% (inactive)
32 | Cc1[nH]c(N)nc(=S)c1CCCNc1ccccc1 | -99.8% (active)
33 | Cc1ccc(Cl)cc1N(C)C(=O)Cn1nc(Cc2cccnc2)c2ccccc2c1=O | -61.7% (active)
34 | O=C(/C=C/c1ccccc1)Oc1coc(CSc2ncccn2)cc1=O | 9.32% (inactive)
35 | COc1ccc(C)cc1S(=O)(=O)N(CC(=O)Nc1cccc([N+](=O)[O-])c1)c1ccc(C)cc1 | -7.9% (inactive)
36 | CCC1=Nc2cc(C(=O)NCCCOC(C)C)ccc2Sc2ccc(C)cc21 | -62.8% (active)
37 | O=C(c1ccc(N2CCOCC2)c([N+](=O)[O-])c1)N1CCN(c2ccccc2F)CC1 | -77.5% (active)
38 | Cc1cc(Cl)ccc1OCC(=O)N(Cc1ccc(N(C)C)cc1)C1CCS(=O)(=O)C1 (stereo not drawn) | 15.4% (inactive)
39 | O=C(NC1CCN(Cc2ccccc2)CC1)c1cc(Br)c(Br)[nH]1 | -22.7% (inactive)
40 | CCCC(=O)Nc1ccc(NC(=O)c2sc3ccccc3c2Cl)cc1 | 0.957% (inactive)
41 | CCCNC(=O)C1CCN(c2nc3ccc(C)cc3[nH]2)CC1 | 0% (active)
42 | Cc1nc2nc(NCc3cccc(Br)c3)[nH]n2c(=O)c1Cc1ccccc1 | -3.03% (inactive)
43 | O=C(CSc1nccn1Cc1ccc(F)cc1)NCc1ccccc1 | -14.9% (inactive)
44 | O=C(Nc1cccc(S(=O)(=O)N2CCCC2)c1)c1cncc(Br)c1 | -5.81% (inactive)

Row | Structure (SMILES) | activity change, negative = inhibition
45 | CC(NC(=O)c1cccc(S(=O)(=O)N2CCc3ccccc3C2)c1)c1ccco1 (stereo not drawn) | -21.6% (inactive)
46 | CCOc1ccc(NC(=O)C(CC(C)C)N2Cc3ccccc3C2=O)cc1 (stereo not drawn) | 9.79% (inactive)
47 | N#Cc1nc(COc2ccc(-c3ccccc3)cc2)oc1NCc1cccnc1 | -63.4% (active)
48 | N#Cc1c(NC(=O)CCCN2C(=O)c3ccccc3C2=O)oc(-c2ccccc2)c1-c1ccccc1 | -2.46% (inactive)
49 | CCN1/C(=C\c2ccc3ccccc3[n+]2CC)Sc2cc(C)ccc21 | -99.8% (active)
50 | COc1ccc(OC)c(C2C3=C(N=c4s/c(=C\c5cccc(O)c5)c(=O)n42)c2ccccc2CC3)c1 (stereo not drawn) | -92.5% (active)
51 | CCOC(=O)c1ccc(NC(=O)CSc2nc3c([nH]c4ccccc43)c(=O)n2C)cc1 | -81.7% (active)
52 | CC(Oc1ccc2ccccc2c1)C(=O)NNC(=S)NC(=O)c1ccco1 (stereo not drawn) | -3.96% (inactive)
53 | CCOc1ccc(C2CC(=O)c3c([nH]c(C(=O)OCc4ccccc4)c3C)C2)cc1 (stereo not drawn) | -87.7% (active)
54 | CCn1c(CNC(=O)C23CC4CC(CC(C4)C2)C3)nnc1SCC(=O)Nc1ccc(OC)cc1 | 10% (inactive)
55 | CN1CCN(/N=C/c2c[nH]c3ccccc23)CC1 | 41% (inactive)
56 | CC1=C(C(N)=O)C(c2ccc3c(c2)OCO3)n2nc(-c3cccc(C)c3)nc2N1 (stereo not drawn) | 78% (inactive)
57 | CCOC(=O)c1ccc(CN(Cc2ccccc2)S(=O)(=O)c2ccc(Cl)cc2)cc1 | -6.46% (inactive)
58 | Cc1ccc(CCNC(=O)c2ccc(CNS(=O)(=O)c3ccc(C)cc3)cc2)cc1 | -11.4% (inactive)
59 | CCCC12CN3CC(C)(CN(C1)C3c1ccccc1Cl)C2=O (stereo not drawn) | 1.49% (inactive)
60 | CCC(=O)N1CCc2cc(Br)cc(S(=O)(=O)Nc3ccc(C)cc3C)c21 | -2.54% (inactive)
61 | O=C(Nc1ccc(F)cc1F)c1ccc2c(=O)n3c(nc2c1)CCCCC3 | 61.7% (inactive)
62 | CN(C(=O)COC(=O)CNC(=O)C12CC3CC(CC(C3)C1)C2)c1ccccc1 | 5.66% (inactive)
63 | O=C(COC(=O)Cc1ccccc1F)NCCc1ccccc1 | 106% (inactive)
64 | CCOC(=O)C1=NN(c2ccc(Cl)cc2)/C(=C/C2=NCCc3cc(OC)c(OC)cc32)S1 | 27.1% (inactive)
65 | Cc1ccc(CSc2nc3ccsc3c(=O)n2CCC(C)C)cc1 | -15.8% (inactive)
66 | CCOC(=O)[C@H]1[C@H]2COc3ccc(Br)cc3[C@@H]2N2C(=O)CN(C)C(=O)[C@@]12C | 4.78% (inactive)

Row | Structure (SMILES) | activity change, negative = inhibition
67 | Cc1ccc(NC(=O)CN2C(=O)C(c3ccc(F)cc3)=NC23CCCCCC3)c(C)c1 | 0.733% (inactive)
68 | Cc1ccc(-c2nnc(SCC(=O)NCc3ccccc3)nc2-c2ccc(C)cc2)cc1 | -16.5% (inactive)
69 | Cc1c(-c2nc(-c3ccc4c(c3)OCO4)no2)nnn1-c1ccc(Br)cc1F | -0.877% (inactive)
70 | COc1ccc(S(=O)(=O)c2c(Nc3cccc(Cl)c3)sc(C(=O)c3ccccc3)c2N)cc1 | 20.4% (inactive)
71 | CC(NC(=O)c1cc2c(=O)n3ccccc3nc2n(C(C)C)c1=N)c1ccccc1 (stereo not drawn) | 0.208% (inactive)
72 | CCOc1ccc(/C=C(\C#N)c2nc3ccccc3c(=O)[nH]2)cc1OC | 18% (inactive)
73 | O=C1OC(C(=O)Nc2cccc(Br)c2)Cc2ccccc21 (stereo not drawn) | 7.91% (inactive)
74 | COc1cccc(OCCn2c(-c3ccc(Br)cc3)nc3ccccc3c2=O)c1 | 43% (inactive)
75 | CN(C)CCCN(C(=O)c1ccc(S(=O)(=O)N2CCCc3ccccc32)cc1)c1nc2ccc(F)cc2s1 | -113% (active)
76 | CCCCNC(=O)C(C)N(CCN(C)C)C(=O)CCCN1C(=O)NC(c2ccc(Cl)cc2)C(C(=O)OCc2ccccc2)=C1C (stereo not drawn) | -68% (active)
77 | Cn1c(-c2sc3cc(C(F)(F)F)cnc3c2-c2ccccc2)n[nH]c1=S | 18.8% (inactive)
78 | COc1cccc(C(=O)c2sc3nc(-c4ccccc4)cc(C(F)(F)F)c3c2N)c1 | 7.18% (inactive)
79 | CCOc1cc(C(=O)NCCc2csc3nc(-c4ccc(C)cc4)nn23)cc(OCC)c1OCC | -29.1% (inactive)
80 | CCN1CCN(c2ncc3c(n2)CC(c2ccccc2O)CC3=O)CC1 (stereo not drawn) | -2.14% (inactive)
81 | N#Cc1nc(/C=C/c2ccc(F)cc2)oc1NCc1ccc(F)cc1 | -13.8% (inactive)
82 | COC(=O)C1=C(c2ccccc2)c2ccccc2S(=O)(=O)N1CC(=O)Nc1ccccc1C(F)(F)F | -5.56% (inactive)
83 | O=C(Cn1c(=O)n(-c2ccc(F)cc2)c(=O)c2sccc21)Nc1cccc(C(F)(F)F)c1 | -5.68% (inactive)
84 | O=[N+]([O-])c1ccc(NCCCO)c(C(F)(F)F)c1 | -8.02% (inactive)
85 | N#Cc1ccccc1Cn1cnc2nc3c(cc2c1=O)CCCC3 | 21.2% (inactive)
86 | CCOC(=O)c1ccc(-c2ccc(/C=C(\C#N)C(=O)Nc3ccc(C)cc3)o2)cc1 | 31.4% (inactive)
87 | Cc1nc2nc(SCC(=O)NC3CCC(C)CC3)nn2c(C)c1Cc1ccccc1Cl (stereo not drawn) | -21.3% (inactive)
88 | CCc1nnc2c3ccccc3nc(N3CCN(c4ccc(C)cc4C)CC3)n12 | 2.29% (inactive)
